# Assay results as given in PubChem BioAssay (NCATS).
# Several values for one entry are separate records, joined by “and”; a condition that tells them apart may be missing. Equal values may be shown once. Inconclusive results are not listed. Activity calls are given as the source filed them. Unless noted, calls come from the whole dose curve; as a rule, active = well fitted curve in the direction sought with a large enough effect; inconclusive = small, poorly fitted or top-dose-only effect, or another doubt; inactive = no such curve, though single readings can be large or run the other way.
# Columns and labels:
# [1] = qHTS Assay for Identifying Gametocytocidal Compounds (AID 743244); note: potency is the fitted concentration of half-maximal effect;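 for max response: % is set by controls: 0 for no effect and ±100 for the full control effect; actives lower the fluorescent signal which means gametocytes are killed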; conditions: P. falciparum 3D7 stage III-V gametocytes, alamarBlue, 72 h; max response: stronger effect = lower value
# Summary of the method: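 3D7 gametocytes, stages III–V, 20,000/well; cpd 72 h, 37 °C/5% CO2; + alamarBlue 24 h; fluor. Ex 525/Em 598.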
# [2] = target: T1, Hexokinase-4 (Homo sapiens) + Glucokinase regulatory protein (Homo sapiens) (UniProt P35557+Q14397); test: qHTS assay for inhibitors of recombinant human GCK-GKRP interaction: Diaphorase-coupled assay (AID 743205)
# Summary of the method: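 25 mM Hepes pH 7.6, 5 mM glucose, 0.4 mM ATP, 4 U/ml G6PDH; 10 nM each GST-GCK/FLAG-GKRP. Kinetic fluorescence read, 1/min × 30 min. Normalized: DMSO ± enzyme = max/min.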
# [3] = target: T1, Hexokinase-4 (Homo sapiens) + Glucokinase regulatory protein (Homo sapiens); test: qHTS assay for inhibitors of recombinant human GCK-GKRP interaction: HTRF assay (AID 743207);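 note: 0% = DMSO with GCK present and -100% = DMSO wells lacking GCK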
# Summary of the method: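 5 nM GST-GCK + 5 nM FLAG-GKRP + 2 uM S6P, pH 7.1 buffer (25 mM Hepes, 2 mM MgCl2, 25 mM KCl, 1 mM DTT, Tween/BSA); pin-transferred cpd; anti-FLAG XL665/anti-GST K; 60 min RT; HTRF.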
# [4] = qHTS profiling for inhibitors of Plasmodium falciparum (3D7) proliferation (AID 743322);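 note: infected erythrocytes exposed to compound for 72 h before lysis; 100% = DMSO vehicle wells and 0% = 0.29 µM artemisinin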; conditions: P. falciparum 3D7 proliferation; at 28.7 µM (top of the series)
# Summary of the method: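 Parasite DNA was quantified by SYBR Green I fluorescence (ex 485, em 535 nm) after overnight lysis in saponin/Triton buffer at room temperature. Cultures at 0.3% parasitemia and 2.5% hematocrit were first exposed to compound for 72 h at 37 C; signals were normalised to artemisinin (0.29 uM) and vehicle wells.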
# [5] = qHTS profiling for inhibitors of Plasmodium falciparum (DD2) proliferation (AID 743323; call rule not given here); conditions: lower = more inhibition; at 28.7 µM (top of the series)
# Summary of the method: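 Parasite DNA quantified by SYBR Green fluorescence (ex 485, em 535 nm) after saponin/Triton lysis and overnight dark incubation. Cultures: 0.3% parasitemia, 2.5% hematocrit, 72 h, 37 C; data scaled between DMSO and 0.29 uM artemisinin.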
# T1 sequence (P35557 whole entry, looked up): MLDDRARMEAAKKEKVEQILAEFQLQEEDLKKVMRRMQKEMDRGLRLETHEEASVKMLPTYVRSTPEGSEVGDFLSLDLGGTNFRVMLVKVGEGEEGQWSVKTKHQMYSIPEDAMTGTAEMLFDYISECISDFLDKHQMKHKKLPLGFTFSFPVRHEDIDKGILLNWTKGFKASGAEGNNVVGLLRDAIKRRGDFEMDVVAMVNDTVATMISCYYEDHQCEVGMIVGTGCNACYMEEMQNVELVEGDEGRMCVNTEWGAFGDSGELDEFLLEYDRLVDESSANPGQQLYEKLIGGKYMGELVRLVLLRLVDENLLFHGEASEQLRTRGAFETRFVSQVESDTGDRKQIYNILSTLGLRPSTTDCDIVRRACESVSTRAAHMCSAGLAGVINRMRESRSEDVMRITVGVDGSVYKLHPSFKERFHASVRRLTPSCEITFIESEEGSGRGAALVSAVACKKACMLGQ
# T1 sequence (Q14397 whole entry, looked up): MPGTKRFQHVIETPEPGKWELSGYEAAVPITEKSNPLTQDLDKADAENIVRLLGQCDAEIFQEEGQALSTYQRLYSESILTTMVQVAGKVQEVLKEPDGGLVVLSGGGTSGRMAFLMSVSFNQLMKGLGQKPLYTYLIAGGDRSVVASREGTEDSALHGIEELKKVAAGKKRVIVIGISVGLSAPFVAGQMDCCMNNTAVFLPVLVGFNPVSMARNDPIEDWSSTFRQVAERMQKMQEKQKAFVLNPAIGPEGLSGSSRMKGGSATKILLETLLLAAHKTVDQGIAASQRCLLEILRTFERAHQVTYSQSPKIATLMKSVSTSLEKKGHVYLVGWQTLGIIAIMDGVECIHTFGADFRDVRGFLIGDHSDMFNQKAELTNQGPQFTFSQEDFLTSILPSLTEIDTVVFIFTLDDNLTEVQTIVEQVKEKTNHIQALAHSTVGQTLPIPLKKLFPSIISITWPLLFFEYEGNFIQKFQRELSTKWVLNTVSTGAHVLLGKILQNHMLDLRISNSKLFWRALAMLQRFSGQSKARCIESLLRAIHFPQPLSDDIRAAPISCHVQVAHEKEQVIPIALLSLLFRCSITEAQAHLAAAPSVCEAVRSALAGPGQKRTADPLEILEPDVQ
compound,measurement,setting,value
CC(C)(O)[C@@H]1[C@H]2OC(=O)[C@@H]1[C@]1(O)C[C@H]3O[C@]34C(=O)O[C@H]2[C@]14C,max response,[1],-7.5% (inactive) and 15.4% (inactive)
CCNC1(c2cccs2)CCCCC1=O (stereo not drawn),max response,[1],-0.213% (inactive)
C[C@]12CC[C@H](OS(=O)(=O)O)CC1=CC[C@@H]1[C@@H]2CC[C@]2(C)C(=O)CC[C@@H]12,max response,[1],33.6% (inactive)
O=S(=O)(O)c1cc(O)ccc1O,max response,[1],6.77% (inactive)
CCN(CC)CCO[C@H]1CC[C@@]2(C)C(=CC[C@@H]3[C@@H]2CC[C@]2(C)C(=O)CC[C@@H]32)C1,max response,[1],-4.56% (inactive)
CC(C)[C@@]1(NC(=O)[C@@H]2C[C@@H]3c4cccc5[nH]cc(c45)C[C@H]3N(C)C2)O[C@@]2(O)[C@@H]3CCCN3C(=O)[C@H](Cc3ccccc3)N2C1=O,Potency,[2],inactive
same,outcome,[3],inactive
same,Potency,[1],5.01 µM (active)
C#CC(C)(O)CC (stereo not drawn),max response,[1],4.2% (inactive)
CP(=O)(O)C1=CCNCC1,Potency,[2],inactive
same,outcome,[3],inactive
same,max response,[1],6.19% (inactive)
COC1=CC=C2[C@H]3Cc4ccc(OC)c5c4[C@@]2(CCN3C)[C@H]1O5,max response,[1],13.9% (inactive)
O=c1ccc2cc(O[C@@H]3O[C@H](CO)[C@@H](O)[C@H](O)[C@H]3O)c(O)cc2o1,max response,[1],0.481% (inactive)
Cc1ccccc1-n1c(C)nc2ccccc2c1=O,max response,[1],5.64% (inactive) and -12.4% (inactive)
NC(Cc1ccc(N(CCCl)CCCl)cc1)C(=O)O (stereo not drawn),Potency,[2],inactive
same,outcome,[3],inactive
same,max response,[1],8.23% (inactive)
same,remaining parasite growth % (stronger effect = lower value),[4],34.1%
same,"activity, percent of control",[5],18.8%
C[N+]1(C)CCCCC1COC(=O)C(O)(c1ccccc1)c1ccccc1 (stereo not drawn),max response,[1],-10.4% (inactive)
O=c1[nH]cc(N(CCCl)CCCl)c(=O)[nH]1,max response,[1],-3.92% (inactive)
O=C1OC2(c3cc(Br)c(O)cc3Oc3c2cc(Br)c(O)[c]3[Hg])c2ccccc21 (stereo not drawn),max response,[1],-1.46% (inactive)
Cc1sc2ccccc2c1CC1=NCCN1,Potency,[2],inactive
same,outcome,[3],inactive
same,max response,[1],25.3% (inactive)
C[C@]12C=CC(=O)C=C1CC[C@@H]1[C@@H]2CC[C@]2(C)OC(=O)CC[C@@H]12,max response,[1],-1.22% (inactive)
CC(=O)O[C@H]1C[C@H](O[C@H]2[C@@H](O)C[C@H](O[C@H]3[C@@H](O)C[C@H](O[C@H]4CC[C@@]5(C)[C@H](CC[C@@H]6[C@@H]5C[C@@H](O)[C@]5(C)[C@@H](C7=CC(=O)OC7)CC[C@]65O)C4)O[C@@H]3C)O[C@@H]2C)O[C@H](C)[C@H]1O[C@@H]1O[C@H](CO)[C@@H](O)[C@H](O)[C@H]1O,max response,[1],-19.5% (inactive)
CN1c2ccccc2C(NCCCCCCC(=O)O)c2ccc(Cl)cc2S1(=O)=O (stereo not drawn),max response,[1],-8.42% (inactive)
c1cc2c(c(NC3=NCCN3)c1)CCCC2,max response,[1],-7.43% (inactive)
CCC(=O)O[C@@](Cc1ccccc1)(c1ccccc1)[C@@H](C)CN(C)C,max response,[1],5.87% (inactive)
CNC1(c2ccccc2Cl)CCCCC1=O (stereo not drawn),max response,[1],16% (inactive) and -7.76% (inactive)
CN1CCc2cc(O)cc3c2[C@H]1Cc1ccc(O)c(O)c1-3,Potency,[2],inactive
same,outcome,[3],inactive
same,max response,[1],32.9% (inactive)
C/C(O)=C(\C#N)C(=O)Nc1cc(Br)ccc1Br,Potency,[2],inactive
same,outcome,[3],inactive
same,max response,[1],-6.48% (inactive)
CCNC(=O)[C@H]1O[C@@H](n2cnc3c(N)ncnc32)[C@H](O)[C@@H]1O,Potency,[2],inactive
same,outcome,[3],inactive
same,max response,[1],-1.58% (inactive)
CCOC(=O)/C=C(C)/C=C/C[C@@H](C)CCCC(C)C,max response,[1],10.1% (inactive)
O=C1CN=C(c2ccccc2)c2cc(Cl)ccc2N1CC1CC1,max response,[1],-0.952% (inactive)
c1ccc2sc(SNC3CCCCC3)nc2c1,max response,[1],27.5% (inactive)
Cc1ccccc1-n1c(CF)nc2ccc(N)cc2c1=O,max response,[1],-0.397% (inactive)
C[C@H]1CC[C@]2(NC1)O[C@H]1C[C@H]3[C@@H]4CC[C@H]5C[C@@H](O)CC[C@]5(C)[C@H]4CC[C@]3(C)[C@H]1[C@@H]2C,max response,[1],2.92% (inactive)
CN[C@H]1C[C@@H](N)[C@H](O)[C@@H](O[C@@H]2O[C@H](CO)[C@H](O)[C@@H]3OC4(O[C@H]23)O[C@H](C(N)CO)[C@H](O)[C@H](O)[C@H]4O)[C@@H]1O (stereo partly drawn),max response,[1],-0.708% (inactive) and -7.43% (inactive)
CCCN(CCC)C1Cc2cc(OC)c(OC)cc2C1,Potency,[2],inactive
same,outcome,[3],inactive
same,max response,[1],13.4% (inactive)
CCCN(CCC)CCc1c[nH]c2ccc(C(N)=O)cc12,Potency,[2],inactive
same,outcome,[3],inactive
same,max response,[1],-3.58% (inactive)
